Most compounds without a hit are left out; they make up all but 6.8% or so of the library.
Autofluor 339 – intrinsic fluorescence of library compounds, ex339/em460 – biochemical, MLSMR library, data from DPM-DC assay, artefact control, profiling panel | compound autofluorescence, ex339/em460 nm, NADH buffer; hits give high values; 1 = no-compound wells, NADH background | fluorescence fold increase at 10 µM | 5.5% of 65,000 active;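 active means at 10 µM, mean starting fluorescence two-fold or more over control wells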;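 further: signal is the first read of a kinetic run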
Spn MK inh – blocks S. pneumoniae mevalonate kinase; purified MK, PK/LDH-coupled NADH absorbance 340 nm; inhibition, % at 10 µM; 0.48% of 65,000 active; AID 555;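 active means ranked among the strongest by inhibition in the single 10 µM screen, a fixed top-ranked set picked for dose follow-up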
NADH coupling – inhibitors of enzymes used to reach an NAD/NADH endpoint | coupled PK/LDH NADH assays, four targets | 0.02% of 65,000 active | IC50, µM (top dose mostly 10 µM), inactives show top-dose inhibition;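 active means single-dose screening hits from any of four coupled enzyme assays that gave an IC50 when retested across doses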;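 further: the DPM-DC format reads NADH fluorescence rather than 340 nm absorbance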
PMK inhibit – blocks S. pneumoniae phosphomevalonate kinase; purified PMK, PK/LDH-coupled NADH absorbance 340 nm; inhibition, % at 10 µM; 0.49% of 65,000 active;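 active means top-ranked compounds by inhibition in the single 10 µM screen, taking a fixed number of the strongest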;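 further: 0% = full reaction with DMSO carrier and 100% = background rate without enzyme reaction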
DPM-DC inhibit – S. pneumoniae DPM-DC inhibition; calls only at 10 µM; 0.49% of 65,000 active; AID 556; purified DPM-DC, PK/LDH coupled NADH fluorescence;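 active means the 320 compounds with the highest percent inhibition in the single-dose primary screen, excluding strongly autofluorescent ones, cut at about 32% in these data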;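 further: kinetic rate of NADH fluorescence loss reporting ADP formed by the decarboxylase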
Abs 340nm – compounds absorbing at 340 nm. compound absorbance at 340 nm, fold over control. fold change at 10 µM. 65,000 tested, under 10 active;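 active means at 10 µM dose, initial 340 nm absorbance at least 2 fold that of control wells; inactive means change under 2 fold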;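 further: initial absorbance extrapolated from kinetic A340 decline of NADH oxidation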
Numbers without * were called inactive; i = inactive; . = no result given; + = active, no number.

SMILES	Autofluor 339	Spn MK inh	NADH coupling	PMK inhibit	DPM-DC inhibit	Abs 340nm
CC(C)OCCCNc1ncnc2c1[nH]c1ccccc12	2.6*	11	11%	14	i	1.1
CCn1cc(C(=O)O)c(=O)c2cc(F)c(N3CCNCC3)cc21	2.5*	10	4%	10	.	1
COc1ccc(N=c2oc3c(OC)cccc3cc2C(=O)NCc2ccco2)c(OC)c1	1.1	8	4%	3	i	1.1
Cc1cc(C(=O)N2CCN(Cc3ccc4c(c3)OCO4)CC2)cs1	1.1	9	3%	1	i	1
CCOC(=O)N1CCC(NS(=O)(=O)c2cc(Br)cc3c2N(C(=O)CC)CC3)CC1	1	11	5%	0	i	1
O=C(NCc1cccs1)C1CCCN(S(=O)(=O)c2cccs2)C1 (centres undefined)	1.2	0	2%	7	i	1
Cc1ccc(-c2cc(C(=O)Nc3cccnc3)c3ccccc3n2)o1	2.2*	15	8%	0	.	1.1
C=CCNc1nc(N2CCCC2)nc2ccccc12	2.7*	14	19%	6	+	1.1
O=C(CN1CCN(C2CCCCC2)CC1)NCCC1=CCCCC1	1.1	61*	22%	4	i	1
Cc1ccc2c(CC(=O)OC(C)C(=O)NCc3ccc4c(c3)OCO4)coc2c1 (centres undefined)	1	2	5%	12	i	0.99
O=C(c1ccco1)N1CCC(c2ccccc2)C1 (centres undefined)	1.1	6	6%	11	i	1
COc1cc2cc(CN(C(=O)Nc3ccccc3)C3CCCC3)c(=O)[nH]c2cc1OC	3.2*	0	6%	11	.	1.1
C=CCOC(=O)COc1ccc2c(C)c(CC)c(=O)oc2c1	3.9*	11	9%	7	.	1.1
CCCCNC(=O)c1ccc(NC(=O)C2CCCO2)cc1 (centres undefined)	1.1	12	4%	0	i	1.1
O=C(CCn1c(=O)c2ccccc2n(Cc2cc(=O)n3ccccc3n2)c1=O)NCc1ccco1	2.2*	0	5%	14	i	1.1
COCC(=O)Nc1ccc(-c2cn3cccnc3n2)cc1	5.2*	0	9%	18	.	1.1
CC(=O)C(C)Oc1ccc2c3c(c(=O)oc2c1)CCCCC3 (centres undefined)	3.7*	0	5%	9	.	1.2
COc1cccc(CC(NC(C)=O)C(=O)NC2CCN(c3nc(C)cc(C)c3C#N)CC2)c1 (centres undefined)	1.1	7	5%	9	i	1
CCCCC(=O)Nc1ccc(C(=O)NCC(=O)OC)cc1	1.1	12	7%	6	i	1
O=C(Nc1ccc(Cl)cc1)c1cc2nc(-c3ccco3)cc(C(F)(F)F)n2n1	2.5*	8	9%	5	i	1.1
O=C(NC1CCCc2ccccc21)C1CCN(c2c3c(nc4ncnn24)CCC3)CC1 (centres undefined)	4.7*	5	6%	6	.	1.1
c1cnc(Oc2ccc(-c3nnco3)cc2)cn1	1.1	0	2%	5	i	1
COc1ccc2nc(N3CCC(C)CC3)c(C#N)cc2c1	1.4	10	5%	2	i	1
O=C(COC(=O)CCC(=O)c1cccs1)Nc1ccc(S(=O)(=O)N2CCOCC2)cc1	0.97	1	4%	11	i	0.97
CCOC(=O)c1c(C)nc2ccccn12	1.1	6	6%	11	i	1
SMILES	Autofluor 339	Spn MK inh	NADH coupling	PMK inhibit	DPM-DC inhibit	Abs 340nm
CC(C#N)Sc1nc2ccccc2c(=O)n1-c1ccccc1 (centres undefined)	1.1	0	4%	13	i	1
Cc1cc(C)n(Cc2cc(C)c(Cn3nc(C)cc3C)cc2C)n1	1.1	8	2%	0	i	0.99
C=CCn1c(O)c(CN2CCOCC2)c(C)c(C#N)c1=O	1.4	8	5%	6	i	1.1
CCCC(=O)Nc1ccc2oc(-c3cccnc3)nc2c1	2.8*	0	3%	20	.	1
O=C1NC(c2cccs2)Nc2ccccc21 (centres undefined)	2.5*	4	1%	0	.	1
CCc1ccc(NC(=O)c2cnc3scc(C)n3c2=O)cc1	1.2	14	26%	4	+	1.2
O=C(CSc1nnc2sc3ccccc3n12)c1ccco1	0.97	6	3%	9	i	0.98
Cc1c(Cl)cccc1NC(=O)CSc1nnc(CCNC(=O)OC(C)(C)C)o1	1.1	5	5%	10	i	1
Cc1ccc(-n2ncc3c(=O)n(CC(=O)Nc4cccc(Cl)c4)cnc32)cc1C	2.7*	3	4%	9	i	0.98
CCOC(=O)c1snc2c(=O)[nH]cnc12	3.7*	4	7%	10	.	1.1
CCn1c(C(=O)N2CCC(C(=O)NCCCSC3CCCCC3)CC2)cc2sccc21	1.1	9	3%	0	i	1
CC1(C)CC2CC(C)(CN2C(=O)C23CCC(C)(C(=O)O2)C3(C)C)C1 (centres undefined)	1.1	6	6%	11	i	1
CCOC(=O)C1C(=O)CC(C)(O)C(C(=O)OCC)C1c1ccco1 (centres undefined)	1.1	0	3%	6	i	1
CCOc1ccc2cc(C#N)c(SCC(=O)N3CCC(C)CC3)nc2c1	2.5*	12	6%	9	i	1
COc1ccc(N2CCN(c3nc4c(c(=O)n(C)c(=O)n4C)n3CCCc3ccccc3)CC2)cc1	1.1	11	7%	10	i	1
COc1ccc(C2NC(=O)NC3=C2CCc2ccccc23)cc1 (centres undefined)	3.8*	8	11%	14	.	1.1
COc1ccc2c(c1)c(=O)oc1cc(OCC(=O)NC3CC3)ccc12	3.7*	7	6%	4	.	1.1
Cc1onc(COc2ccccc2O)c1Br	1.1	6	6%	12	i	0.98
Cc1oc2c(CN3CCCC3)c(O)ccc2c(=O)c1Oc1ccccc1Br	3.9*	10	6%	2	.	1.1
O=c1c(-c2ccccc2)coc2c(CN3CCCC3)c(O)ccc12	3.9*	8	10%	11	.	1.1
CCOC(=O)c1cnn(-c2cc(C)nc3c(-c4ccccc4)cnn23)c1N	1.1	2	1%	2	i	1
CC(=O)Nc1ccc(C(=O)n2nc(C)cc2C)cc1	1.1	0	0%	0	i	1
c1ccc2[nH]c(SCc3ccc(-c4nnco4)cc3)nc2c1	1.1	2	5%	14	i	1
CCS(=O)(=O)N1CCC(C(=O)N2CCc3ccccc3C2)CC1	1.2	0	1%	4	i	1
Cn1c(SCC2CCCCC2)nnc1-c1ccncc1	1.1	12	10%	18	i	0.95
